# Experimental data taken from PubChem BioAssay (EPA / NIEHS).
# Results filed as inconclusive are left out. Activity calls are given as the source filed them. How the source made its calls, unless noted: active means hit-call score of the fitted dose curve at least 0.9, where 1 is the maximum; inactive means score below 0.9.
# Tests used:
# [1] = CEETOX_H295R_CORTISOL_noMTC: CeeTox H295R High-throughput Steroidogenesis Assay for Cortisol, maximum tolerated concentration (MTC) filtered results only (AID 2283916); conditions: actives raise or lower the signal
# Experimental: CEETOX_H295R is a cell-based, multiplexed-readout assay that uses H295R, a human adrenal gland cell line, with measurements taken at 48 hours after chemical dosing in a 96-well plate.CEETOX_H295R_CORTISOL_noMTC is one of 12 assay component(s) measured or calculated from the CEETOX_H295R assay (11 hormones and 1 viability assay). It is designed to make measurements of hormone induction, a form of inducible reporter, as detected with absorbance signals by HPLC-MS-MS technology. The concentrations for these components have not been pre-filtered for the maximum tolerated concentration (MTC) based on the MTT assay (_noMTC).Data from the assay component CEETOX_H295R_CORTISOL_noMTC was analyzed into 1 assay endpoint. This assay endpoint, CEETOX_H295R_CORTISOL_noMTC, was analyzed with bidirectional fitting relative to DMSO as the negative control and baseline of activity. Using a type of inducible reporter, gain or loss-of-signal activity using HPLC-MS-MS was used to understand synthesis of Cortisol in H295R cell line at 48hr of chemical exposure, without filtering concentrations for maximum tolerated concentration (MTC). To generalize the intended target to other relatable targets, this assay endpoint is annotated to the steroid hormone intended target family, where the subfamily is glucocorticoids.
# Cell culture and media preparation procedures were conducted in accordance with OECD Test No. 456 guidelines, with minor modifications. H295R cells (ATCC CRL-2128) were expanded for 5 passages and frozen in batches in liquid nitrogen. […] For steroid quantification, media samples were shipped to OpAns, LLC (Durham, NC) on dry ice, and samples were thawed to room temperature prior to liquid-liquid extraction. […] Steroid hormones were separated by HPLC, eluted using a reverse phase C18 gradient with electrospray positive ionization, followed by quantification by tandem mass spectrometry (MS/MS). Data were acquired on a MassHunter Workstation Acquisition version B03.01 (Agilent Technologies, Inc.) and processed using MassHunter Quantitative Analysis for QQQ. Accuracy was determined for each hormone analyte from 3 standards to determine upper and lower limits of quantification (ULOQ and LLOQ, respectively) using a 7-point standard curve. Precision and accuracy of the extraction and quantification methods were calculated as the percent relative standard deviation (%RSD) of the spiked standards and percent spiked standard recovered, respectively. The goal was to achieve 100% accuracy (i.e., recover all spiked-in standard at quantification with minimal loss during run time) and good precision (i.e., have %RSD <15% to ensure reproducibility). Test medium was removed following chemical exposure, and cell viability was evaluated in the same wells by MTT. […]
# [2] = CEETOX_H295R_CORTIC_noMTC: CeeTox H295R High-throughput Steroidogenesis Assay for Corticosterone (CORTIC), maximum tolerated concentration (MTC) filtered results only (AID 2283917); conditions: actives raise or lower the signal
# Procedure, shortened: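 H295R adrenal cells pre-stimulated 48 h with 10 uM forskolin, then exposed 48 h to chemical in 0.1% DMSO; corticosterone in medium quantified by HPLC-MS/MS, fitted bidirectionally versus DMSO without MTT-based concentration filtering.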
# [3] = CEETOX_H295R_DOC_noMTC: CeeTox H295R High-throughput Steroidogenesis Assay for DOC, maximum tolerated concentration (MTC) filtered results only (AID 2283918); conditions: actives raise or lower the signal
# Procedure, shortened: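 H295R cells prestimulated 48 h with 10 uM forskolin, then exposed 48 h to chemical in 0.1% DMSO. 11-Deoxycorticosterone in medium measured by MTBE extraction and HPLC-MS/MS; bidirectional fit vs DMSO, no MTC filter.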
# [4] = CEETOX_H295R_PROG_noMTC: CeeTox H295R High-throughput Steroidogenesis Assay for Progesterone (PROG), maximum tolerated concentration (MTC) filtered results only (AID 2283920); conditions: actives raise or lower the signal
# Procedure, shortened: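 H295R cells, prestimulated 48 h with 10 uM forskolin, exposed 48 h to chemical in 0.1% DMSO. Medium progesterone quantified by MTBE extraction and HPLC-MS/MS; bidirectional fit versus DMSO, concentrations not MTT-filtered.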
# PGR (gene 5241) = PGR (gene 5241) (UniProt P06401); test: TOX21_PR_BLA_Followup_Antagonist_ratio: Tox21 HEK293 Progesterone Receptor (PR) Antagonism Beta-lactamase Follow-Up Assay, Ratio (AID 2283934; active means hit-call score of the fitted dose curve at least 0.9, where 1 is the maximum)
# PGR (gene 5241), sequence (P06401 whole entry, looked up): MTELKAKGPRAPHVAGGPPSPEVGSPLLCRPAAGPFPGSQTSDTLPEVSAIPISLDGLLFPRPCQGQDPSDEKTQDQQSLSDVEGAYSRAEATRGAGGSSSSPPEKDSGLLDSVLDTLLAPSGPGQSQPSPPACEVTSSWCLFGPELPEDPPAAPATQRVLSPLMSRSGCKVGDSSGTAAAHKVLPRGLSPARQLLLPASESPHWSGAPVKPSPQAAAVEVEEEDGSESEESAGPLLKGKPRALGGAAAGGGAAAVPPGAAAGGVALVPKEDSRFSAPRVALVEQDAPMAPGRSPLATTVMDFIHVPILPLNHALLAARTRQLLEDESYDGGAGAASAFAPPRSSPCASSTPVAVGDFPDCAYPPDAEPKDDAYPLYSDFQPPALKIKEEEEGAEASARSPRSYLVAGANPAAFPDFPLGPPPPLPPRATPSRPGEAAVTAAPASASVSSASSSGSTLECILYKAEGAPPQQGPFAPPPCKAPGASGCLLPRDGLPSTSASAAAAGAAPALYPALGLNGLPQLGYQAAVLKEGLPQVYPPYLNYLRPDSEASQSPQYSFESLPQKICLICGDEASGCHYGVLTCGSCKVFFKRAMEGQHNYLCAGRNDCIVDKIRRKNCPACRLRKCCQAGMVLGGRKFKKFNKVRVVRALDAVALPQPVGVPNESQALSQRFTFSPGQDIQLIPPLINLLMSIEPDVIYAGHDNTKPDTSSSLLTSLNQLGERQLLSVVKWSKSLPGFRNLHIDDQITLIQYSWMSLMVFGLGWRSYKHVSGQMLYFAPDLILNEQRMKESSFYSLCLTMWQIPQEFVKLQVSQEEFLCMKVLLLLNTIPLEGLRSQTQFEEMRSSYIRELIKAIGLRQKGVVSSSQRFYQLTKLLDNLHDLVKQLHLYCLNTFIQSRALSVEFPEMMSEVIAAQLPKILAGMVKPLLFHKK
# Procedure, shortened: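 PR-UAS-bla HEK293T cells in medium with 2% charcoal-stripped FBS were treated with compounds plus 1 nM (final) promegestone (R5020) for 16 hr at 37C. LiveBLAzer B/G FRET substrate was then added for 2 h at room temperature; signal is cleaved/uncleaved substrate ratio versus DMSO.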
# [5] = TOX21_PR_BLA_Followup_Agonist_viability: Viability Assessment in the Tox21 HEK293 Progesterone Receptor (PR) Agonism Beta-lactamase Follow-Up Assay (AID 2283935; active means hit-call score of the fitted dose curve at least 0.9, where 1 is the maximum;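 further: signal loss means lower viability so actives are cytotoxic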)
# Procedure, shortened: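 PR-UAS-bla HEK293T cells in 2% charcoal-stripped FBS medium, compound added after 6 hr plating, 16 hr at 37C/5% CO2. After bla FRET read, CellTiter-Glo added; luminescence read after 30 min at room temperature; signal loss marks cytotoxicity.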
# [6] = TOX21_PR_BLA_Followup_Antagonist_viability: Viability Assessment in the Tox21 HEK293 Progesterone Receptor (PR) Antagonism Beta-lactamase Follow-Up Assay (AID 2283936; active means hit-call score of the fitted dose curve at least 0.9, where 1 is the maximum;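 further: hits lower the luminescence signal meaning cytotoxicity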)
# Procedure, shortened: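 PR-UAS-bla HEK293T cells (3,000/well, 2% charcoal-stripped FBS) given compound plus R5020 agonist, 16 h at 37C. CellTiter-Glo added after bla read, 30 min at room temperature; luminescence loss indicates cytotoxicity.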
# [7] = CEETOX_H295R_ESTRADIOL_noMTC: CeeTox H295R High-throughput Steroidogenesis Assay for Estradiol, maximum tolerated concentration (MTC) filtered results only (AID 2283919); conditions: actives raise or lower the signal
# Procedure, shortened: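 H295R human adrenal cells pre-stimulated 48 h with 10 uM forskolin, then exposed 48 h to chemical (0.1% DMSO final). Estradiol in medium measured by HPLC-MS/MS after MTBE extraction and dansyl derivatization; bidirectional fit versus DMSO, concentrations not MTT-filtered.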
# [8] = CEETOX_H295R_ESTRONE_noMTC: CeeTox H295R High-throughput Steroidogenesis Assay for Estrone, maximum tolerated concentration (MTC) filtered results only (AID 2283921); conditions: actives raise or lower the signal
# Procedure, shortened: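 H295R cells prestimulated 48 h with 10 uM forskolin, then exposed 48 h to chemical in 0.1% DMSO; medium estrone measured by HPLC-MS/MS after MTBE extraction and dansyl derivatization, fitted bidirectionally versus DMSO without MTT-based MTC filtering.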
# [9] = CEETOX_H295R_TESTO_noMTC: CeeTox H295R High-throughput Steroidogenesis Assay for Testosterone (TESTO), maximum tolerated concentration (MTC) filtered results only (AID 2283924); conditions: actives raise or lower the signal
# Procedure, shortened: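 H295R cells prestimulated 48 h with 10 uM forskolin, then exposed 48 h to chemicals in 0.1% DMSO final. Testosterone in medium quantified by MTBE extraction and HPLC-MS/MS; bidirectional fit versus DMSO, concentrations […] filtered by MTT-based maximum tolerated concentration.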
smiles,measurement,setting,value
CCOC(=O)c1ccccc1C(=O)OCC,outcome,[1],inactive
same,outcome,[2],inactive
same,outcome,[3],inactive
same,outcome,[4],inactive
CCOP(=S)(OCC)SCSc1ccc(Cl)cc1,AC50,PGR (gene 5241),9.94 µM (active)
same,outcome,[5],inactive
same,outcome,[6],inactive
CCOC(=O)c1ccccc1N,outcome,[1],inactive
same,outcome,[2],inactive
same,outcome,[3],inactive
same,outcome,[7],inactive
same,outcome,[4],inactive
same,outcome,[8],inactive
CCOP(=S)(Oc1ccc([N+](=O)[O-])cc1)c1ccccc1 (centres undefined),AC50,PGR (gene 5241),5.36 µM (active)
same,outcome,[6],inactive
CCOc1ccc(C(C)(C)COCc2cccc(Oc3ccccc3)c2)cc1,outcome,[1],inactive
same,outcome,[2],inactive
same,outcome,[3],inactive
same,outcome,[7],inactive
same,outcome,[4],inactive
same,outcome,[8],inactive
CO/N=C(/C(=O)OC)c1ccccc1COc1ccccc1C,AC50,PGR (gene 5241),37.1 µM (active)
same,outcome,[5],inactive
same,outcome,[6],inactive
CCOP(=S)(OCC)SCS(=O)(=O)CC,AC50,[1],45 µM (active)
same,outcome,[2],inactive
same,AC50,[3],33.5 µM (active)
same,outcome,[7],inactive
same,outcome,[4],inactive
same,outcome,[8],inactive
same,AC50,[9],45.4 µM (active)
O=S1(=O)OCC2C(CO1)C1(Cl)C(Cl)=C(Cl)C2(Cl)C1(Cl)Cl (centres undefined),AC50,PGR (gene 5241),24.2 µM (active)
same,outcome,[5],inactive
same,outcome,[6],inactive
